Results published in publication PMC7862700, “An all-to-all approach to the identification of sequence-specific readers for epigenetic DNA modifications on cytosine”.

Columns and labels:
Experiment in all cases: DAPPL (digital affinity profiling via proximity ligation, sequencing); 10 mM Tris-HCl pH 7.5, 50 mM NaCl, 1 mM DTT, 4% glycerol, room temperature, 30 min; GST-TFs on glutathione beads, 16-mer random dsDNA library, 0.1% formaldehyde crosslink after washing; high values mean tight binding
Conditions in all cases: protein: recombinant; tags: N-terminal GST; dsDNA, one strand shown
[1] = biological target: T1, ERF (Homo sapiens, UniProt P50548 1-548)
T1 sequence: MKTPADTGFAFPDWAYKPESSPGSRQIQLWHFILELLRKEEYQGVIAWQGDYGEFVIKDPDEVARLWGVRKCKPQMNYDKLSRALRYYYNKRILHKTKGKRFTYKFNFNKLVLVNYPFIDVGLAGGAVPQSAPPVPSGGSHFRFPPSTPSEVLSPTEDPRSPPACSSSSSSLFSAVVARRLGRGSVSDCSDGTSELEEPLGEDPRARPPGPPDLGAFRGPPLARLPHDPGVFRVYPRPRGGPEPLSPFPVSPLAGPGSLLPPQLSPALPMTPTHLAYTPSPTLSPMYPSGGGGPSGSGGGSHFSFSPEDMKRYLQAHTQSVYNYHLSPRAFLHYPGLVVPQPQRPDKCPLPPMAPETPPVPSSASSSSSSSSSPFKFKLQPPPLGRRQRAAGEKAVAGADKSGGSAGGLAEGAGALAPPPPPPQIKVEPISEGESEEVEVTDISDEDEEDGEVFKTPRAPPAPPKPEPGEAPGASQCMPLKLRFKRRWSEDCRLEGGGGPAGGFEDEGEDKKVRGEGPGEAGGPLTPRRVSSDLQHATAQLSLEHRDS
Summary of the method: (§1)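 GST fusions of human transcription factors were expressed in yeast and captured with glutathione beads. Once given DNA barcodes and pooled alongside a tag-only sample, they were incubated for 30 min at room temperature with 200 nmole of a random double-stranded 16-mer DNA library in Tris/NaCl/DTT/glycerol buffer, then washed, crosslinked (0.1% formaldehyde), proximity-ligated, PCR-amplified and sequenced on an Illumina NextSeq500. The binding signal of each hexamer is its read frequency for a factor divided by its frequency for the tag-only sample.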

[2] = biological target: T2, ETV3L (Homo sapiens, UniProt Q6ZN32 1-361)
T2 sequence: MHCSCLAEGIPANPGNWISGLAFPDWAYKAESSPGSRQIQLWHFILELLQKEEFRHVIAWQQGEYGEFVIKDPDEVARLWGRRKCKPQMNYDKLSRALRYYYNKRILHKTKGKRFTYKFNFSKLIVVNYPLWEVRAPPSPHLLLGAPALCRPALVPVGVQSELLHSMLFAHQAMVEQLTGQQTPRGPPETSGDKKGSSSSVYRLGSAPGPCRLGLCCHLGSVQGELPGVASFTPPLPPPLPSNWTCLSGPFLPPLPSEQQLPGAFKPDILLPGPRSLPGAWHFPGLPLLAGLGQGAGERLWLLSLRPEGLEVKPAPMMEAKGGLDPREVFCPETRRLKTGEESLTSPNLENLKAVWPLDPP
Summary of the method: as §1

[3] = biological target: T3, ETS2 (Homo sapiens, UniProt P15036 1-469)
T3 sequence: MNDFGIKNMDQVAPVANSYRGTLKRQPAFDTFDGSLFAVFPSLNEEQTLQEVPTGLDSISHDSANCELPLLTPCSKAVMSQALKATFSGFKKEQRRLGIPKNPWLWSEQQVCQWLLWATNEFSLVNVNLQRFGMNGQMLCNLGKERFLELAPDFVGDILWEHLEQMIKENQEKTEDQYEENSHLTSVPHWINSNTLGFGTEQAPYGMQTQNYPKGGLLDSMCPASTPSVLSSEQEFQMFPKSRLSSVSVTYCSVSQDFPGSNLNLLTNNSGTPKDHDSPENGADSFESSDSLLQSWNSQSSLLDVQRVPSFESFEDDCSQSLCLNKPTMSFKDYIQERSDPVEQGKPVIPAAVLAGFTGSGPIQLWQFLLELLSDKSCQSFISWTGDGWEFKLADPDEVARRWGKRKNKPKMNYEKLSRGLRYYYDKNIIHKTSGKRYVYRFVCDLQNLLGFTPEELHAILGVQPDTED
Summary of the method: as §1

[4] = biological target: T4, SPDEF (Homo sapiens, UniProt O95238 1-335)
T4 sequence: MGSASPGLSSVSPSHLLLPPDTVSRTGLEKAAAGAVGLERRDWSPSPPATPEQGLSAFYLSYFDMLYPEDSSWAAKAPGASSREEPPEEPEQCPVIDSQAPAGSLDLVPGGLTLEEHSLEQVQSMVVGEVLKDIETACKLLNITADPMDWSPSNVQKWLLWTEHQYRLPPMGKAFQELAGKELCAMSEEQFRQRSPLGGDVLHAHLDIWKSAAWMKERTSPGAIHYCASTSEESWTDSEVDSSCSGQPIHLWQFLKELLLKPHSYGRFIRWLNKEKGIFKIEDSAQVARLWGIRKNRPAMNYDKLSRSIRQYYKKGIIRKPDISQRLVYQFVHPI
Summary of the method: as §1

[5] = biological target: T5, ETV7 (Homo sapiens, UniProt Q9Y603 1-341)
T5 sequence: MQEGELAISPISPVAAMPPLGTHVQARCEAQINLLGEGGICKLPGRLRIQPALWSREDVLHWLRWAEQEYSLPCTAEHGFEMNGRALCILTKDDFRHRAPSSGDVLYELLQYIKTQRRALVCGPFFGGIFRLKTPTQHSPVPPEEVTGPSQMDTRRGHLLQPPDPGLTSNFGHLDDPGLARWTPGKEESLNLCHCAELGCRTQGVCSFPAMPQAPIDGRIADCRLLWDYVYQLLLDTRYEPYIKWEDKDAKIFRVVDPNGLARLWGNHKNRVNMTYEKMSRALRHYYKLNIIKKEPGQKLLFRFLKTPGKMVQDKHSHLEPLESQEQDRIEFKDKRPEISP
Summary of the method: as §1

[6] = biological target: T6, ELF5 (Homo sapiens, UniProt Q9UKW6-2 1-255)
T6 sequence: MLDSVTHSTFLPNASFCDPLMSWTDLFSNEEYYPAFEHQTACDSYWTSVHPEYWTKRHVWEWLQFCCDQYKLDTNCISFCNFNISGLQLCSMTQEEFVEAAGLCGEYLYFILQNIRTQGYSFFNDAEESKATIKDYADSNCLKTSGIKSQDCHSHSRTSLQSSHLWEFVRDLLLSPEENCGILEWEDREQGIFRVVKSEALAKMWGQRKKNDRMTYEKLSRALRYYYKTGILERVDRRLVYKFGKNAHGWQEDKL
Summary of the method: as §1

[7] = biological target: T7, ETV3 (Homo sapiens, UniProt P41162-2 1-143)
T7 sequence: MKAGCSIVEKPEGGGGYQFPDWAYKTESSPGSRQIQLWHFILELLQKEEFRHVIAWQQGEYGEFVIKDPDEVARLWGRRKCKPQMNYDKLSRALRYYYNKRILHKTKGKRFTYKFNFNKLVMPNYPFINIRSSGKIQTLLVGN
Summary of the method: as §1

[8] = biological target: ETV6 (Homo sapiens, UniProt P41212 1-452)
Chain of ETV6 (P41212 whole entry): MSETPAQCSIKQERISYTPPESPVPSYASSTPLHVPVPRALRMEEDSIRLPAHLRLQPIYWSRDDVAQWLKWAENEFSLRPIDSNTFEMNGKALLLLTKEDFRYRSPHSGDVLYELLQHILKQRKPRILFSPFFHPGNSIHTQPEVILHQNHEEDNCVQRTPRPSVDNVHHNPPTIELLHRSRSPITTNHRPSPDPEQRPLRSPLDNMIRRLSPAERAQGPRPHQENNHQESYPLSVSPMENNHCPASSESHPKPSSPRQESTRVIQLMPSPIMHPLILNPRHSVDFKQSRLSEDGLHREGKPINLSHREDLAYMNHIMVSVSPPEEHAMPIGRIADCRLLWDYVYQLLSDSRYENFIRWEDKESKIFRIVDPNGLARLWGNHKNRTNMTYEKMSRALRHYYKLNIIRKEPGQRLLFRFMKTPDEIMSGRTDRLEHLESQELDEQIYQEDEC
Summary of the method: as §1

TTTTCG
binding signal [1]: 1.25 fold enrichment (6-mer frequency, TF over GST control) | binding signal [2]: 1.41 fold enrichment (6-mer frequency, TF over GST control) | binding signal [3]: 1.26 fold enrichment (6-mer frequency, TF over GST control) | binding signal [4]: 1.16 fold enrichment (6-mer frequency, TF over GST control) | binding signal [5]: 1.2 fold enrichment (6-mer frequency, TF over GST control) | binding signal [6]: 1.3 fold enrichment (6-mer frequency, TF over GST control) | binding signal [7]: 1.25 fold enrichment (6-mer frequency, TF over GST control) | binding signal [8]: 1.09 fold enrichment (6-mer frequency, TF over GST control)

CTCCGA
binding signal [1]: 1.41 fold enrichment (6-mer frequency, TF over GST control) | binding signal [2]: 1.38 fold enrichment (6-mer frequency, TF over GST control) | binding signal [3]: 1.35 fold enrichment (6-mer frequency, TF over GST control) | binding signal [4]: 1.36 fold enrichment (6-mer frequency, TF over GST control) | binding signal [5]: 1.24 fold enrichment (6-mer frequency, TF over GST control) | binding signal [6]: 1.23 fold enrichment (6-mer frequency, TF over GST control) | binding signal [7]: 1.3 fold enrichment (6-mer frequency, TF over GST control) | binding signal [8]: 1.33 fold enrichment (6-mer frequency, TF over GST control)

CGAATA
binding signal [1]: 1.19 fold enrichment (6-mer frequency, TF over GST control) | binding signal [2]: 1.2 fold enrichment (6-mer frequency, TF over GST control) | binding signal [3]: 1.12 fold enrichment (6-mer frequency, TF over GST control) | binding signal [4]: 1.1 fold enrichment (6-mer frequency, TF over GST control) | binding signal [5]: 1.18 fold enrichment (6-mer frequency, TF over GST control) | binding signal [6]: 1.11 fold enrichment (6-mer frequency, TF over GST control) | binding signal [7]: 1.21 fold enrichment (6-mer frequency, TF over GST control) | binding signal [8]: 1.18 fold enrichment (6-mer frequency, TF over GST control)

CCTTGA
binding signal [1]: 1.27 fold enrichment (6-mer frequency, TF over GST control) | binding signal [2]: 1.17 fold enrichment (6-mer frequency, TF over GST control) | binding signal [3]: 1.2 fold enrichment (6-mer frequency, TF over GST control) | binding signal [4]: 1.33 fold enrichment (6-mer frequency, TF over GST control) | binding signal [5]: 1.14 fold enrichment (6-mer frequency, TF over GST control) | binding signal [6]: 1.37 fold enrichment (6-mer frequency, TF over GST control) | binding signal [7]: 1.19 fold enrichment (6-mer frequency, TF over GST control) | binding signal [8]: 1.23 fold enrichment (6-mer frequency, TF over GST control)

GTTTCT
binding signal [1]: 1.24 fold enrichment (6-mer frequency, TF over GST control) | binding signal [2]: 1.33 fold enrichment (6-mer frequency, TF over GST control) | binding signal [3]: 1.28 fold enrichment (6-mer frequency, TF over GST control) | binding signal [4]: 1.21 fold enrichment (6-mer frequency, TF over GST control) | binding signal [5]: 1.38 fold enrichment (6-mer frequency, TF over GST control) | binding signal [6]: 1.31 fold enrichment (6-mer frequency, TF over GST control) | binding signal [7]: 1.24 fold enrichment (6-mer frequency, TF over GST control) | binding signal [8]: 1.28 fold enrichment (6-mer frequency, TF over GST control)

TCGATT
binding signal [1]: 1.01 fold enrichment (6-mer frequency, TF over GST control) | binding signal [2]: 1.06 fold enrichment (6-mer frequency, TF over GST control) | binding signal [3]: 1.16 fold enrichment (6-mer frequency, TF over GST control) | binding signal [4]: 1.05 fold enrichment (6-mer frequency, TF over GST control) | binding signal [5]: 1.04 fold enrichment (6-mer frequency, TF over GST control) | binding signal [6]: 1.03 fold enrichment (6-mer frequency, TF over GST control) | binding signal [7]: 1.01 fold enrichment (6-mer frequency, TF over GST control) | binding signal [8]: 1.04 fold enrichment (6-mer frequency, TF over GST control)

ACTTAT
binding signal [1]: 1.39 fold enrichment (6-mer frequency, TF over GST control) | binding signal [2]: 1.34 fold enrichment (6-mer frequency, TF over GST control) | binding signal [3]: 1.36 fold enrichment (6-mer frequency, TF over GST control) | binding signal [4]: 1.4 fold enrichment (6-mer frequency, TF over GST control) | binding signal [5]: 1.21 fold enrichment (6-mer frequency, TF over GST control) | binding signal [6]: 1.38 fold enrichment (6-mer frequency, TF over GST control) | binding signal [7]: 1.35 fold enrichment (6-mer frequency, TF over GST control) | binding signal [8]: 1.27 fold enrichment (6-mer frequency, TF over GST control)

AAAAGC
binding signal [1]: 1.15 fold enrichment (6-mer frequency, TF over GST control) | binding signal [2]: 1.23 fold enrichment (6-mer frequency, TF over GST control) | binding signal [3]: 1.15 fold enrichment (6-mer frequency, TF over GST control) | binding signal [4]: 1.07 fold enrichment (6-mer frequency, TF over GST control) | binding signal [5]: 1.35 fold enrichment (6-mer frequency, TF over GST control) | binding signal [6]: 1.26 fold enrichment (6-mer frequency, TF over GST control) | binding signal [7]: 1.22 fold enrichment (6-mer frequency, TF over GST control) | binding signal [8]: 1.26 fold enrichment (6-mer frequency, TF over GST control)
